# Laboratory results: ChEMBL document CHEMBL1961873, “Compounds: GSK PKIS; Assays: Nanosyn kinase panel” (2012)
# Key:
# [1] = biological target: T1, Inhibitor of nuclear factor kappa-B kinase subunit epsilon (Homo sapiens) (UniProt Q14164); conditions: at 1 µM;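 further: reported values are averaged percent inhibition figures against human IKKε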
# T1 sequence (whole entry): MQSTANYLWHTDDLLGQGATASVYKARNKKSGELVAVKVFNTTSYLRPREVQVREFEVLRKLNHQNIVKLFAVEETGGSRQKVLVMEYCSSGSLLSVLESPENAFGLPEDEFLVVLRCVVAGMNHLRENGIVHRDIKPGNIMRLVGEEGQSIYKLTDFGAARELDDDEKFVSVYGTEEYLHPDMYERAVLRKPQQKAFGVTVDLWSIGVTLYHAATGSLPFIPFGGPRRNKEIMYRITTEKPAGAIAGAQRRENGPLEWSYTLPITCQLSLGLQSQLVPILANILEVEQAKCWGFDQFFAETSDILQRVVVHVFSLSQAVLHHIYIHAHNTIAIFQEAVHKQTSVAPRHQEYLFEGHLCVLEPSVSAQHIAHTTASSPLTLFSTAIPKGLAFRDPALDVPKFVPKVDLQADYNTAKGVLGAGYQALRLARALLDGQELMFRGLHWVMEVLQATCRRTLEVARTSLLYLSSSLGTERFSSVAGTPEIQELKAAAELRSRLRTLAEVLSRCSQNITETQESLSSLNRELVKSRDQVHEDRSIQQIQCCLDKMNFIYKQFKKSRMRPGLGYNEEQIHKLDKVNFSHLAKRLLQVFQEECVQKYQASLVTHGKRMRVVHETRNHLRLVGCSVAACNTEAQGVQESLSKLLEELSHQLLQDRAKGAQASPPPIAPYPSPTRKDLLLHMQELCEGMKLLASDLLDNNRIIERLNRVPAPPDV
# [2] = biological target: T2, Serine/threonine-protein kinase Nek1 (Homo sapiens) (UniProt Q96PY6); conditions: at 0.1 µM
# T2 sequence (whole entry): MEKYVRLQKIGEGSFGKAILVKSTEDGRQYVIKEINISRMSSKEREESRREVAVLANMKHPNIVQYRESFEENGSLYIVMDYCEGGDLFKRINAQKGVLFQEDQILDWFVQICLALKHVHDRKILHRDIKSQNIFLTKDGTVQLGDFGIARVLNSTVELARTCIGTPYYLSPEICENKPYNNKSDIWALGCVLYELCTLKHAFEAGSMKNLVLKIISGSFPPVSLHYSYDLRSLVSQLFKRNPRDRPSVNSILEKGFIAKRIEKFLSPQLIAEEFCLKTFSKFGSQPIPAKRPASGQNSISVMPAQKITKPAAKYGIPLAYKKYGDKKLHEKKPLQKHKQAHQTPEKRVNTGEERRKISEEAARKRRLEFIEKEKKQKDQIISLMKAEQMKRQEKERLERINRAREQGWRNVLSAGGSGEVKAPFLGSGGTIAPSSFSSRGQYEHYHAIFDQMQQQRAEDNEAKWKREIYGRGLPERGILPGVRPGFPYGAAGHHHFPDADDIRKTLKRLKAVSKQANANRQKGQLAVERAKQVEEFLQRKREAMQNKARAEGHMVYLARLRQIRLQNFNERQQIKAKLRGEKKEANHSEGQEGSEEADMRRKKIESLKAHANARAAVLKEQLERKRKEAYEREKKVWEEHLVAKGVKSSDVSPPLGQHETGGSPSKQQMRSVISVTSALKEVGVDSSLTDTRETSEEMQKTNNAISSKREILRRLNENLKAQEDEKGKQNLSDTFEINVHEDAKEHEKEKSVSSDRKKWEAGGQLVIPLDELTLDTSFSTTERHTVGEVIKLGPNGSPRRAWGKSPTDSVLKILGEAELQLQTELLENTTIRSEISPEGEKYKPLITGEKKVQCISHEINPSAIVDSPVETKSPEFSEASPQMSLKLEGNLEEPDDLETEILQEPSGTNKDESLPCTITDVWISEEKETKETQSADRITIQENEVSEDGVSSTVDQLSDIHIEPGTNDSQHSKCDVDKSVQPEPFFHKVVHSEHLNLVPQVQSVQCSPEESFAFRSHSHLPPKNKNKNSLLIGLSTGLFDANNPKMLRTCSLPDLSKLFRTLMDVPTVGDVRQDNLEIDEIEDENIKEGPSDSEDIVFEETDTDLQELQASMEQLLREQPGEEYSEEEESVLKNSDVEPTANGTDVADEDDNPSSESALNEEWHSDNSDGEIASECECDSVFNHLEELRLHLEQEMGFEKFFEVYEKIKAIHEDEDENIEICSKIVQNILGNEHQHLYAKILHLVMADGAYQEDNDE
# [3] = biological target: T2, Serine/threonine-protein kinase Nek1 (Homo sapiens); conditions: at 1 µM
# [4] = biological target: T3, Serine/threonine-protein kinase Nek2 (Homo sapiens) (UniProt P51955); conditions: at 0.1 µM
# T3 sequence (whole entry): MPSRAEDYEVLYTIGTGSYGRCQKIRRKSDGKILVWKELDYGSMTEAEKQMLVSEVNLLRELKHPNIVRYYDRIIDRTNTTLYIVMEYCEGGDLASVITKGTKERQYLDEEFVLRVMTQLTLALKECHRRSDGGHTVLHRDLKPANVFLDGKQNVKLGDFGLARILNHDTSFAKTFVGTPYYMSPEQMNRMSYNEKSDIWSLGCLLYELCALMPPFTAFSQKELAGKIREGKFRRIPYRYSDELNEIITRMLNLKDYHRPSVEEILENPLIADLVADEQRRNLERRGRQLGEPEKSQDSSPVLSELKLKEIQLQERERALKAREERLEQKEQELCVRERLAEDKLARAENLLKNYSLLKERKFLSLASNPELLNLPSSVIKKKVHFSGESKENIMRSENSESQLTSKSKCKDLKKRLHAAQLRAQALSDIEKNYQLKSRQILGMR
# [5] = biological target: T3, Serine/threonine-protein kinase Nek2 (Homo sapiens); conditions: at 1 µM
# [6] = biological target: Serine/threonine-protein kinase Nek6 (Homo sapiens) (UniProt Q9HC98); conditions: at 0.1 µM
# [7] = biological target: Serine/threonine-protein kinase Nek6 (Homo sapiens) (UniProt Q9HC98); conditions: at 1 µM
# [8] = biological target: Serine/threonine-protein kinase Nek7 (Homo sapiens) (UniProt Q8TDX7); conditions: at 0.1 µM
# [9] = biological target: Serine/threonine-protein kinase Nek7 (Homo sapiens) (UniProt Q8TDX7); conditions: at 1 µM
# [10] = biological target: T4, Serine/threonine-protein kinase Nek9 (Homo sapiens) (UniProt Q8TD19); conditions: at 0.1 µM
# T4 sequence (whole entry): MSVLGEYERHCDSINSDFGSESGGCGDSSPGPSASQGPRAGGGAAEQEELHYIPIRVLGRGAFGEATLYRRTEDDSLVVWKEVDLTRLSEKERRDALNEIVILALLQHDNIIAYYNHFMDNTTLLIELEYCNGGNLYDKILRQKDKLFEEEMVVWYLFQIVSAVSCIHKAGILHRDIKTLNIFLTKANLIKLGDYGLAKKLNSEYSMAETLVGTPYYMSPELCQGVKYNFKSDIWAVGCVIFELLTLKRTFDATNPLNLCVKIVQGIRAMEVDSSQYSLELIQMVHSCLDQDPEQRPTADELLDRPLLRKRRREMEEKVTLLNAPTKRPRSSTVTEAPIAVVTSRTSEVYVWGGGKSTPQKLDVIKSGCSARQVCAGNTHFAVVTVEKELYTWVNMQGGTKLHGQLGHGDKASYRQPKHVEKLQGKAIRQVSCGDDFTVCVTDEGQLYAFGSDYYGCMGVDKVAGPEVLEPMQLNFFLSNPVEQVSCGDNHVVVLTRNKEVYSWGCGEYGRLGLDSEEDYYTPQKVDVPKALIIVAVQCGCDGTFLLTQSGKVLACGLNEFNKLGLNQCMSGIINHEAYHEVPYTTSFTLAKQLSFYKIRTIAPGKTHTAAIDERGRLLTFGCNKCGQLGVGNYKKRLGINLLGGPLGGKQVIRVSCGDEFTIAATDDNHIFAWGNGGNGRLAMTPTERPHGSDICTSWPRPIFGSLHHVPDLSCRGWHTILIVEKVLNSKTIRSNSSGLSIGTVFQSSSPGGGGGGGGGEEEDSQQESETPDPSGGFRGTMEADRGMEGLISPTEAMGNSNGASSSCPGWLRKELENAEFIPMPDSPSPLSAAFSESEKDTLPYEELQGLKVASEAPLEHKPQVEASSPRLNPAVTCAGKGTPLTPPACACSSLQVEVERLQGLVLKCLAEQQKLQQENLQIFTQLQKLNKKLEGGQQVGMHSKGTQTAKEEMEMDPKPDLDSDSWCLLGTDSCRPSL
# [11] = biological target: T4, Serine/threonine-protein kinase Nek9 (Homo sapiens); conditions: at 1 µM
# [12] = biological target: Serine/threonine-protein kinase PLK1 (Homo sapiens) (UniProt P53350); conditions: at 0.1 µM
# [13] = biological target: Serine/threonine-protein kinase PLK1 (Homo sapiens) (UniProt P53350); conditions: at 1 µM
# [14] = biological target: T5, Dual specificity protein kinase TTK (Homo sapiens) (UniProt P33981); conditions: at 0.1 µM
# T5 sequence (whole entry): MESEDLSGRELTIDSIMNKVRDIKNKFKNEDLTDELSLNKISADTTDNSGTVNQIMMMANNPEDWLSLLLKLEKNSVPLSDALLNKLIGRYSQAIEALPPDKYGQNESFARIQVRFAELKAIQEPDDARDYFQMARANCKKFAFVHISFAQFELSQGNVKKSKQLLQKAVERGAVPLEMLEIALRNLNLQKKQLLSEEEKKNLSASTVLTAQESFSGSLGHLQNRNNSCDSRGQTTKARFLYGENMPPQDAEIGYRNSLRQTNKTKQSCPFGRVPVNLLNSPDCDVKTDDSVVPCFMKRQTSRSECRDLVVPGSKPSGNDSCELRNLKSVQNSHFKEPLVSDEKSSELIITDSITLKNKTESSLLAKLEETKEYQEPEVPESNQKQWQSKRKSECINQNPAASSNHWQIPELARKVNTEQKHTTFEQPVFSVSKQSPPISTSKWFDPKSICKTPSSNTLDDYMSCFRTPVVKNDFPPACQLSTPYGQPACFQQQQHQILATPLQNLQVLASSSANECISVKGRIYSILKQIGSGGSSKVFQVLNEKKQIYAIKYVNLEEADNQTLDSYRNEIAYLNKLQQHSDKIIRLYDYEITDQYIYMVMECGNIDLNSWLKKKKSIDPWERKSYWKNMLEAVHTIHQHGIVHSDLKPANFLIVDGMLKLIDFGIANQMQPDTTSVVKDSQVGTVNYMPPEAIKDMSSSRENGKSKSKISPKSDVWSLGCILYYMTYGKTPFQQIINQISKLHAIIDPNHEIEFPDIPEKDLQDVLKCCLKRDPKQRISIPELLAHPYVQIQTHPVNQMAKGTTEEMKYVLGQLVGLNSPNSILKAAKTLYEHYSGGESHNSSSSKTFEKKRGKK
# [15] = tested on: T6, Receptor-type tyrosine-protein kinase FLT3 (Homo sapiens), P36888 [D835Y]; conditions: at 1 µM
# T6 sequence (whole entry): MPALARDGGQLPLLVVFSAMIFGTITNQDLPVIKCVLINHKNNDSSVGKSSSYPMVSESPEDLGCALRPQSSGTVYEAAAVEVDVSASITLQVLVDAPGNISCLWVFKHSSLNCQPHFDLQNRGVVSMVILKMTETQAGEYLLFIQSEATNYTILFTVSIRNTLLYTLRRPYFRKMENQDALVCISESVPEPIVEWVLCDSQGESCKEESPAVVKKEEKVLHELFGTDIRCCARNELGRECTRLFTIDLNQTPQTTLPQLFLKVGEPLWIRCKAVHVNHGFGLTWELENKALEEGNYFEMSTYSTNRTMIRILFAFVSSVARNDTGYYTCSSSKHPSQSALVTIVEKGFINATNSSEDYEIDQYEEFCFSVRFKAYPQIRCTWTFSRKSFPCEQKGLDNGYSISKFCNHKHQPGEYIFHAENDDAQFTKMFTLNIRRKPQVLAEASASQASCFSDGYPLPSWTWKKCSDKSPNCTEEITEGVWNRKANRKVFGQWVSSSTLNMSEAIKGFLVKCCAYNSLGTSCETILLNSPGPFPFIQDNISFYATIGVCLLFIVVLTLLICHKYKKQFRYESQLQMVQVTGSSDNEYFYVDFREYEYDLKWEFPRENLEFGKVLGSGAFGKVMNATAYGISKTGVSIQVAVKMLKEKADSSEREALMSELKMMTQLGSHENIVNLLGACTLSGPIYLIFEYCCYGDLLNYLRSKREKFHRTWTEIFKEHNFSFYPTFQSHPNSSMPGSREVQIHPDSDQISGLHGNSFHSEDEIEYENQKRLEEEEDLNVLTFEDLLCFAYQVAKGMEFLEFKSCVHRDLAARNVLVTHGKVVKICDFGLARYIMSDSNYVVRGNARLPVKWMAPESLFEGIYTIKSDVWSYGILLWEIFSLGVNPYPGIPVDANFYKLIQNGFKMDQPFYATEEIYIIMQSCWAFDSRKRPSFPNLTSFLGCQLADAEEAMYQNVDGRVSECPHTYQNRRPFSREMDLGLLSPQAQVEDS
# [16] = biological target: Vascular endothelial growth factor receptor 3 (Homo sapiens) (UniProt P35916); conditions: at 0.1 µM
# [17] = biological target: Vascular endothelial growth factor receptor 3 (Homo sapiens) (UniProt P35916); conditions: at 1 µM
# [18] = biological target: Macrophage colony-stimulating factor 1 receptor (Homo sapiens) (UniProt P07333); conditions: at 0.1 µM
# [19] = biological target: Macrophage colony-stimulating factor 1 receptor (Homo sapiens) (UniProt P07333); conditions: at 1 µM
# [20] = biological target: Tyrosine-protein kinase Fyn (Homo sapiens) (UniProt P06241); conditions: at 0.1 µM
# Tyrosine-protein kinase Fyn (Homo sapiens), sequence (P06241 2-537 limits assumed): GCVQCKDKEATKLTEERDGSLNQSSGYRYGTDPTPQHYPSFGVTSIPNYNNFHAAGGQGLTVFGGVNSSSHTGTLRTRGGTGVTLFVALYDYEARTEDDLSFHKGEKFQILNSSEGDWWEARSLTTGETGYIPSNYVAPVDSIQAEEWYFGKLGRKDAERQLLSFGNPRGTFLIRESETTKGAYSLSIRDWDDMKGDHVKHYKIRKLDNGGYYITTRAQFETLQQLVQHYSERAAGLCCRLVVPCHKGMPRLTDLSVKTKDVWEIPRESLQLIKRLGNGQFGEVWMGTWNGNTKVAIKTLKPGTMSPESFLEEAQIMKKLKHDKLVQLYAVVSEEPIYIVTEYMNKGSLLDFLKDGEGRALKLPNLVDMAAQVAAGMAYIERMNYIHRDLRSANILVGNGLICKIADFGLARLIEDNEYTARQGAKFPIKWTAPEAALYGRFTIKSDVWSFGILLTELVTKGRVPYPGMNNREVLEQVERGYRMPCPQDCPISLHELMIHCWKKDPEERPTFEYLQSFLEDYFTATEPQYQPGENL
# Serine/threonine-protein kinase Nek6 (Homo sapiens), sequence (Q9HC98 whole entry): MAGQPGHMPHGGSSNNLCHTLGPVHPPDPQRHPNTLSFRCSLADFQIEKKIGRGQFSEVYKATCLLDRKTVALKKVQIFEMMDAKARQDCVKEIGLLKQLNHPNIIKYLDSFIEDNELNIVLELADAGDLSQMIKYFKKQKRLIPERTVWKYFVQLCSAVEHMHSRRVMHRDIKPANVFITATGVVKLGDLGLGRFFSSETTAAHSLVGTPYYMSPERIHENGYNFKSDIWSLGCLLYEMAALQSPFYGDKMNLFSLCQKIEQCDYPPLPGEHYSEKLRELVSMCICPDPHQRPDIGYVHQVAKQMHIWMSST
# Vascular endothelial growth factor receptor 3 (Homo sapiens), sequence (P35916 whole entry): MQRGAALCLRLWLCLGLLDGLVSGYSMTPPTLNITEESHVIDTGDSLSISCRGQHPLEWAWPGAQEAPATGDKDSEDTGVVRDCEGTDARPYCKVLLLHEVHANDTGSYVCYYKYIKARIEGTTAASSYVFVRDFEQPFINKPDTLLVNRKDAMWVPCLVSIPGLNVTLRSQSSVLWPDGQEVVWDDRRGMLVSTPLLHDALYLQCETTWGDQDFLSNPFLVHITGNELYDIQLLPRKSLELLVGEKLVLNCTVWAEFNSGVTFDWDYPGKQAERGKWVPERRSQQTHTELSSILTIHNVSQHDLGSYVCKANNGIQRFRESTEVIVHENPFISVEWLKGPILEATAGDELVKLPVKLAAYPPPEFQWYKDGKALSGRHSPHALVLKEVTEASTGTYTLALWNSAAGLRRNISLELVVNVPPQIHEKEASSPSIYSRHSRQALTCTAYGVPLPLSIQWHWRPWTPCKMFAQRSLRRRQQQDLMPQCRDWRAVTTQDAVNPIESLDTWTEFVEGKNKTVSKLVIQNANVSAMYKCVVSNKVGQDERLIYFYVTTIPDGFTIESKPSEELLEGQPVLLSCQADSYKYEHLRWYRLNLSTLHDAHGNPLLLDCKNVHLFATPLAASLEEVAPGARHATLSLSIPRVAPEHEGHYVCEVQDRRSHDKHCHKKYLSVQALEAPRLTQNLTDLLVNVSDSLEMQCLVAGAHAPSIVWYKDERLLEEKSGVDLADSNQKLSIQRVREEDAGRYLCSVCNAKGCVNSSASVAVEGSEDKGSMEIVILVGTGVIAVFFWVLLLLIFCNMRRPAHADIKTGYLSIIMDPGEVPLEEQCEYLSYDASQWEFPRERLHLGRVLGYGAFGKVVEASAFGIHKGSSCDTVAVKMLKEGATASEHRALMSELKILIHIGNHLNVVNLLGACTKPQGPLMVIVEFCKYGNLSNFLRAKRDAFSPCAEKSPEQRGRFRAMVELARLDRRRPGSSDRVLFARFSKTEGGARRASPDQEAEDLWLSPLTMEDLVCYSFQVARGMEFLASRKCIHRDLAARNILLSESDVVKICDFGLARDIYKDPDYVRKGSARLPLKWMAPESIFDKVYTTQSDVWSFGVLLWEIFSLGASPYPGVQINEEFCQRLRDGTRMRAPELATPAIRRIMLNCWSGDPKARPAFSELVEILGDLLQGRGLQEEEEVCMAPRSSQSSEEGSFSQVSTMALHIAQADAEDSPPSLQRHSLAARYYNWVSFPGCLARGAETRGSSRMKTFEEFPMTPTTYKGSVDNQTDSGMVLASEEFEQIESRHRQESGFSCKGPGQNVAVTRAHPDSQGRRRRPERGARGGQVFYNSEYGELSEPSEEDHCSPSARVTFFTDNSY
# Macrophage colony-stimulating factor 1 receptor (Homo sapiens), sequence (P07333 whole entry): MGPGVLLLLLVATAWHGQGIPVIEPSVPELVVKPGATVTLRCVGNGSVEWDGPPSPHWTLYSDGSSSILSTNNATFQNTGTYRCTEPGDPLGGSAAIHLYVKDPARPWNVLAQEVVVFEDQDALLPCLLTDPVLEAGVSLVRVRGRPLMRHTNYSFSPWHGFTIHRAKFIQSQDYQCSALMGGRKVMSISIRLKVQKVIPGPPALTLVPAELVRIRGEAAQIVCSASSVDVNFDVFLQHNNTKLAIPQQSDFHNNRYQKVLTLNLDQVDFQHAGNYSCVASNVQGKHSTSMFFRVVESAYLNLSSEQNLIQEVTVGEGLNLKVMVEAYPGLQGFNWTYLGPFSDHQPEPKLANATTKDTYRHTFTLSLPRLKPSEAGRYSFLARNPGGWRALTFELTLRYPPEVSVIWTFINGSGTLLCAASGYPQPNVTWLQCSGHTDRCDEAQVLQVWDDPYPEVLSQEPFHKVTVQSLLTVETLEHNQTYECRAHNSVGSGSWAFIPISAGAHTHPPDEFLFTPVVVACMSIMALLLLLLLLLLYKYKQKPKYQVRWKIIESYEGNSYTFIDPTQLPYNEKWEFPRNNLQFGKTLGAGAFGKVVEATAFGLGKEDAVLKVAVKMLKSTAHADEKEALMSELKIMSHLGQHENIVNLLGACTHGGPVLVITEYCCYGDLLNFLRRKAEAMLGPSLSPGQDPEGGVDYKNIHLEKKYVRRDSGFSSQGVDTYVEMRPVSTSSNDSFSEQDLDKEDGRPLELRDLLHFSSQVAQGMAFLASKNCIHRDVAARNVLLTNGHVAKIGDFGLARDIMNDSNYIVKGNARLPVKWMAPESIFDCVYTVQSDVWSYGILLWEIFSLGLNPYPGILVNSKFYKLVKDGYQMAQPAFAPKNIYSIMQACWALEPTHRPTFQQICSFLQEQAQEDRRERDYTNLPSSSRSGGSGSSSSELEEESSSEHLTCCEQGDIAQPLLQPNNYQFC
# Serine/threonine-protein kinase Nek7 (Homo sapiens), sequence (Q8TDX7 whole entry, looked up): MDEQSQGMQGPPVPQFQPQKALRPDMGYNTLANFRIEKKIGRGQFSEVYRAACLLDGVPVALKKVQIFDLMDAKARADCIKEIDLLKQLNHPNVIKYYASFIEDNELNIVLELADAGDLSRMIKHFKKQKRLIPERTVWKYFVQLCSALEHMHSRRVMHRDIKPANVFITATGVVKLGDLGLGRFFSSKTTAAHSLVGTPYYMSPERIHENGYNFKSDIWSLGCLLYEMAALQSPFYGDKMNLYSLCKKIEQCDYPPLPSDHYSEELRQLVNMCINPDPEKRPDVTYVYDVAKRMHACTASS
# Serine/threonine-protein kinase PLK1 (Homo sapiens), sequence (P53350 whole entry): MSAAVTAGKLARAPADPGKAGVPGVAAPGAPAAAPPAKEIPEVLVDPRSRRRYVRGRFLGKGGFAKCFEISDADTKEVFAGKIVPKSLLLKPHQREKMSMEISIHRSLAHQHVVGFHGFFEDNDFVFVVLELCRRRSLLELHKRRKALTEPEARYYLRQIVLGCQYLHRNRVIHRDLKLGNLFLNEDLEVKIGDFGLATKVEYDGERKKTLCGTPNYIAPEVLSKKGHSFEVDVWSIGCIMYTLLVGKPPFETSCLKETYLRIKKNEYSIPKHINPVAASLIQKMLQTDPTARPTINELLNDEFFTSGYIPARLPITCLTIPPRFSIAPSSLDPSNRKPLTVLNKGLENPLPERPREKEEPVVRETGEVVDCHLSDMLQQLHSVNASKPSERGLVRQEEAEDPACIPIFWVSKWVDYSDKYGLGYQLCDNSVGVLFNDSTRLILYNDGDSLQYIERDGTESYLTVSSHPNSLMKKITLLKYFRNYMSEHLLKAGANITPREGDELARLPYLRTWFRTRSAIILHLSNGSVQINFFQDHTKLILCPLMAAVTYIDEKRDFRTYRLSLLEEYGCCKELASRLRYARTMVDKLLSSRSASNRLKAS
SMILES,inhibition [1],inhibition [2],inhibition [3],inhibition [4],inhibition [5],inhibition [6],inhibition [7],inhibition [8],inhibition [9],inhibition [10],inhibition [11],inhibition [12],inhibition [13],inhibition [14],inhibition [15],inhibition [16],inhibition [17],inhibition [18],inhibition [19],inhibition [20]
C[C@@H](Oc1cc(-n2cnc3ccc(OCC4CCN(C)CC4)cc32)sc1C(N)=O)c1ccccc1C(F)(F)F,-1.35%,18.4%,60.5%,23.6%,69.2%,-1.61%,0.33%,-2.74%,-0.71%,88.3%,102%,91.6%,94.3%,1.25%,20.9%,1.45%,18.6%,-4.84%,8.46%,2.33%
Cc1ccc2c(-c3ccnc(Nc4ccc5c(c4)OCCO5)n3)c(-c3ccc(C(F)(F)F)cc3)nn2n1,-0.03%,0.53%,1.72%,1.37%,1.37%,0.53%,-0.1%,-0.01%,0%,1.38%,1.95%,-2.52%,2.75%,4.62%,-0.37%,-1.78%,2.51%,-1.16%,14.6%,1.42%
COc1cccc(-n2nc(C)c3c(N/N=C(\C)c4ccncc4)ncnc32)c1,1.16%,1.7%,-0.2%,1.96%,-1.21%,1.56%,1.26%,0.76%,2.39%,4.23%,2.13%,-0.78%,2.34%,2.35%,1.49%,1.67%,1.25%,-1.96%,5.8%,1.21%
